From PubChem
PRMT1 inh – inhibitors of human PRMT1; Q99873; recombinant PRMT1, activity-based probe fluorescence polarization; inhibition, % at 2.79 µM; 370,000 tested, 1.3% active;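 active means inhibition above about 21% made by adding two undisclosed values, limit read from the data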
Target sequence (Q99873 whole entry, looked up): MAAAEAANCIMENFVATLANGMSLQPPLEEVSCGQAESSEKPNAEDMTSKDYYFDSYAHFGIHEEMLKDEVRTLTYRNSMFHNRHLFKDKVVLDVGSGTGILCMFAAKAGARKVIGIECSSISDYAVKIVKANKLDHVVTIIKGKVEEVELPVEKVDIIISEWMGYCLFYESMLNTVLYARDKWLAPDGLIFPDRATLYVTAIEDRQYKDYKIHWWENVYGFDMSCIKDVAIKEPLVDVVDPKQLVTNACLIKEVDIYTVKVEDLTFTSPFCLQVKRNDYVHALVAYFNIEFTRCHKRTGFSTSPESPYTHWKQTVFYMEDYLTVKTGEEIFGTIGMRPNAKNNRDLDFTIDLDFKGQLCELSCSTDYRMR
LEDGF integ inh – blocks HIV-1 LEDGF/p75-dependent DNA integration; TR-FRET IN-LEDGF/p75 DNA integration, Eu/Cy5; inhibition, % at 3.7 µM; 370,000 tested, 0.64% active; AID 743269;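 active means inhibition above the screen-wide mean plus 3 SD, cut at about 13% in these data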;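 further: signal is the Cy5 over europium emission ratio at 671 and 618 nm; 0% = plate median of compound wells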
MBD2 DNA inh – blocks human MBD2 binding to methylated DNA; Q9UBB5; TR-FRET, MBD2 binding to methylated oligonucleotide; inhibition, % at 4.4 µM; 370,000 tested, 0.31% active; AID 686964; in the data active means inhibition above about 13%
UHRF1 binding – human UHRF1 methylated DNA binding inhibitors. AID 687016. UHRF1 binding to methylated oligo, TR-FRET. 370,000 tested, 0.75% active. Q96T88. inhibition, % at 4.4 µM; in the data active means inhibition above about 21%;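 further: UHRF1 SRA domain binding a hemimethylated CpG hairpin DNA probe; 0% = median of test compound wells and 100% = reference inhibitor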
PRMT1 confirm – PRMT1 (human) inhibition, FP confirmation; shares compounds with PRMT1 inh; recombinant His-PRMT1, activity-based probe fluorescence polarization; inhibition, % at 2.79 µM; 3,300 tested, 42% active;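 active means mean inhibition across replicates above the hit cutoff derived for the earlier primary screen, cut at about 22% in these data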
The depositor's hits bear a star. Hits are enriched below; roughly 2.5% of the tested compounds scored in any of these assays.

What do the screens show for `CCCCCOc1ccc(C(=O)CCN2CCOCC2)cc1`?
PRMT1 inh: 26.3*; LEDGF integ inh: -2.8; MBD2 DNA inh: 2.0; UHRF1 binding: 0.4; PRMT1 confirm: 1.7

Results for CCC(=O)OCCNc1cc(Sc2nccn2C)c2nonc2c1[N+](=O)[O-] ?
PRMT1 inh: 42.5*; LEDGF integ inh: -2.4; MBD2 DNA inh: -16.2; UHRF1 binding: -8.3; PRMT1 confirm: 64.7*

How did CC1(C)CCN2CCC(C)(C)c3c(O)ccc1c32 do in these assays?
PRMT1 inh: 54.0*; LEDGF integ inh: 0.1; MBD2 DNA inh: -1.6; UHRF1 binding: -4.9; PRMT1 confirm: 14.2

How did CCCC1(CCC)NC(=O)N(CC(=O)Nc2ccc(Cl)c(S(=O)(=O)N3CCOCC3)c2)C1=O do in these assays?
PRMT1 inh: -3.5; LEDGF integ inh: 5.6; MBD2 DNA inh: -4.6; UHRF1 binding: 4.1

How did CCC(C)NS(=O)(=O)c1ccc(NC(=O)CNCc2cccs2)cc1 (configuration not stated) do in these assays?
PRMT1 inh: 0.0; LEDGF integ inh: 4.0; MBD2 DNA inh: -0.3; UHRF1 binding: 3.2

How did CC(=O)Nc1ccc(SC[C@H](C)CN2CC[C@H](O)CCC2=O)cc1 do in these assays?
PRMT1 inh: 26.2*; LEDGF integ inh: 0.6; MBD2 DNA inh: 1.0; UHRF1 binding: 0.9; PRMT1 confirm: 37.5*

Results for c1cc(SSc2ccncc2)ccn1 ?
PRMT1 inh: 87.2*; LEDGF integ inh: -3.0; MBD2 DNA inh: -0.2; UHRF1 binding: 0.7; PRMT1 confirm: 82.7*

Results for CC1CCc2c(C(=O)Nc3ccc(N4CCOCC4)cc3)csc2C1 (configuration not stated) ?
PRMT1 inh: -1.8; LEDGF integ inh: -6.6; MBD2 DNA inh: 3.0; UHRF1 binding: 2.1

Results for Oc1ccccc1NCC(O)Cn1ccc2ccccc21 (configuration not stated) ?
PRMT1 inh: 7.8; LEDGF integ inh: 0.2; MBD2 DNA inh: 7.5; UHRF1 binding: -1.7

Results for Cc1cc(CNC[C@H]2O[C@@H](n3ccc(N)nc3=O)[C@H](O)[C@@H]2O)no1 ?
PRMT1 inh: 1.8; LEDGF integ inh: -2.2; MBD2 DNA inh: 0.4; UHRF1 binding: 2.0

Results for c1ccc(-c2nc(-c3ccco3)cs2)nc1 ?
PRMT1 inh: 50.8*; LEDGF integ inh: 10.9; MBD2 DNA inh: -3.0; UHRF1 binding: 1.1; PRMT1 confirm: 1.2

How did CC1=C(C(=O)N(C)C)CC(CC(=O)NC(c2ccccc2)c2ccccc2)C(=O)N1Cc1ccc(C(C)(C)C)cc1 (configuration not stated) do in these assays?
PRMT1 inh: -3.4; LEDGF integ inh: -2.3; MBD2 DNA inh: 0.2; UHRF1 binding: -0.4

Results for CC1CCCC(NC2CCCCNC2=O)C1 (configuration not stated) ?
PRMT1 inh: 27.2*; LEDGF integ inh: -0.4; MBD2 DNA inh: 2.9; UHRF1 binding: 1.9; PRMT1 confirm: -6.5

How did CCn1nc(C)c(NC(=O)Nc2cccc(Cl)c2Cl)c1C do in these assays?
PRMT1 inh: -3.5; LEDGF integ inh: 2.7; MBD2 DNA inh: -0.1; UHRF1 binding: 1.3

Results for CCCN(CCC)CCCNC(=O)c1nn(-c2cccc(OC)c2)c(=O)c2ccccc12 ?
PRMT1 inh: -1.9; LEDGF integ inh: -1.4; MBD2 DNA inh: -1.2; UHRF1 binding: -1.1

How did Cc1ccc(-c2ccccc2)n1-c1ccc(C(=O)O)cc1 do in these assays?
PRMT1 inh: 73.2*; LEDGF integ inh: 8.9; MBD2 DNA inh: 3.3; UHRF1 binding: 1.4; PRMT1 confirm: -0.6

Results for O=C1CC(Sc2ncccn2)C(=O)N1c1ccccc1 (configuration not stated) ?
PRMT1 inh: 11.6; LEDGF integ inh: -2.2; MBD2 DNA inh: 0.1; UHRF1 binding: 3.0

How did O=S(=O)(/N=S1\CC=CCN1S(=O)(=O)c1ccccc1)c1ccccc1 (configuration not stated) do in these assays?
PRMT1 inh: 40.7*; LEDGF integ inh: -0.6; MBD2 DNA inh: -2.6; UHRF1 binding: -1.3; PRMT1 confirm: 77.5*

What do the screens show for `COc1cc(C)c(CN2CCC(n3nccc3NC(=O)C3CC3)CC2)cc1C`?
PRMT1 inh: 1.2; LEDGF integ inh: 1.8; MBD2 DNA inh: 9.2; UHRF1 binding: 3.0

What do the screens show for `COc1ccc2[nH]cc(CCNC(=O)/C=C/[C@H]3O[C@@H](n4cnc5c(NC(=O)c6ccccc6)ncnc54)[C@H](O)[C@@H]3O)c2c1`?
PRMT1 inh: 2.0; LEDGF integ inh: 0.6; MBD2 DNA inh: 2.6; UHRF1 binding: 2.3

How did COC(=O)c1ccc(-n2c(C)cc(C(=O)CSc3ccc(NC(C)=O)cc3)c2C)cc1 do in these assays?
PRMT1 inh: 49.7*; LEDGF integ inh: 1.4; MBD2 DNA inh: -6.6; UHRF1 binding: -1.2; PRMT1 confirm: 29.5*

What do the screens show for `CC(=O)Nc1sc2c(c1-c1nc3ccccc3s1)CCOC2`?
PRMT1 inh: 11.8; LEDGF integ inh: -3.2; MBD2 DNA inh: -0.9; UHRF1 binding: -13.6

Results for Cc1ccccc1OCC(=O)N=Nc1c(O)n(C)c2ccccc12 ?
PRMT1 inh: 1.4; LEDGF integ inh: -3.7; MBD2 DNA inh: 3.1; UHRF1 binding: -0.2

Results for O=C(Nc1ccc2c(c1)C(=O)NC2=O)c1ccccc1 ?
PRMT1 inh: -2.1; LEDGF integ inh: 3.7; MBD2 DNA inh: 1.1; UHRF1 binding: -1.2

What do the screens show for `CCCNC(=O)C1(C)CCN(C(=O)c2ccccc2OC)C1` (configuration not stated)?
PRMT1 inh: -2.1; LEDGF integ inh: 3.8; MBD2 DNA inh: -1.2; UHRF1 binding: -1.7

How did O=c1c([N+](=O)[O-])c(O)c2ccccc2n1Cc1ccccc1 do in these assays?
PRMT1 inh: 28.9*; LEDGF integ inh: 3.5; MBD2 DNA inh: 2.7; UHRF1 binding: 1.1; PRMT1 confirm: 6.5

What do the screens show for `O=C(/C=C/c1ccco1)Nc1cc(Cl)ccc1C(=O)O`?
PRMT1 inh: 25.2*; LEDGF integ inh: 8.1; MBD2 DNA inh: 0.6; UHRF1 binding: 9.1; PRMT1 confirm: 8.5

How did CCc1ccc(C(=O)NNC(=O)CN2C(=O)NC3(CCCC3)C2=O)cc1 do in these assays?
PRMT1 inh: 3.5; LEDGF integ inh: 0.0; MBD2 DNA inh: -7.2; UHRF1 binding: -1.8

Results for O=C(O)CN1C(=O)C2C3CC(C2C1=O)C1C(c2ccc(Cl)cc2)c2sc(=O)[nH]c2SC31 (configuration not stated) ?
PRMT1 inh: 64.1*; LEDGF integ inh: 1.2; MBD2 DNA inh: 6.3; UHRF1 binding: 1.3; PRMT1 confirm: 14.7

Results for O=C(CSc1ccc(-c2cccs2)nn1)c1cccs1 ?
PRMT1 inh: 27.9*; LEDGF integ inh: 0.1; MBD2 DNA inh: 9.0; UHRF1 binding: 23.0*; PRMT1 confirm: 5.0

How did Cc1ccc(C2=NNC3(CCOC(C)(C)C3)S2)cc1 (configuration not stated) do in these assays?
PRMT1 inh: 3.4; LEDGF integ inh: 2.3; MBD2 DNA inh: -0.5; UHRF1 binding: 0.8

How did O=c1ccc2ccc(O)cc2o1 do in these assays?
PRMT1 inh: 1.7; LEDGF integ inh: -3.9; MBD2 DNA inh: 6.0; UHRF1 binding: 2.2
